From the supplement of paper PMC7411054
Counter-ions that a name gives are not always drawn.

Legend:
Settings in all cases: treatment time: 24 h
A549-ACTB-RAB5A [1] = assay: lowest phenotypically active concentration; higher = less potent
Outline: (§1)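 Each of fifteen gene-edited A549, HepG2 and WPMY1 reporter lines, marked with BFP for segmentation and GFP and RFP/FusionRed, was treated in four wells at 0.3, 1, 3 or 9 µM for 24 h prior to live imaging. Normalisation of per-well live-cell features used solvent control wells. Deviation needed ≥3 of 4 wells beyond the 95th percentile of control Euclidean distances, and reproducibility needed a median replicate Pearson correlation above the 95th percentile of non-replicates. Both were required for phenotypic activity.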

A549-CANX-COX4 [2] = assay: as above
Outline: as §1

A549-GM130-SQSTM1 [3] = assay: as above
Outline: as §1

A549-TP53BP1-CLTA [4] = assay: as above
Outline: as §1

A549-TUBA1B-RELA [5] = assay: as above
Outline: as §1

A549-ACTB-RAB5A [6] = assay: phenotypically active (imaging signature differs from DMSO and reproducible) at any of 0.3-9 uM (binary (1 = active, 0 = inactive)); higher = active
Outline: as §1

A549-CANX-COX4 [7] = assay: as above
Outline: as §1

A549-GM130-SQSTM1 [8] = assay: as above
Outline: as §1

A549-TP53BP1-CLTA [9] = assay: as above
Outline: as §1

A549-TUBA1B-RELA [10] = assay: as above
Outline: as §1

HepG2-ACTB-RAB5A = assay: as above
Outline: as §1

HepG2-CANX-COX4 = assay: as above
Outline: as §1

HepG2-GM130-SQSTM1 = assay: as above
Outline: as §1

HepG2-TP53BP1-CLTA = assay: as above
Outline: as §1

HepG2-TUBA1B-RELA = assay: as above
Outline: as §1

WPMY1-ACTB-RAB5A = assay: as above
Outline: as §1

WPMY1-CANX-COX4 = assay: as above
Outline: as §1

WPMY1-GM130-SQSTM1 = assay: as above
Outline: as §1

WPMY1-TP53BP1-CLTA = assay: as above
Outline: as §1

WPMY1-TUBA1B-RELA = assay: as above
Outline: as §1

Structure (SMILES)	lowest phenotypically active concentration (A549-ACTB-RAB5A [1]) [µM]	lowest phenotypically active concentration (A549-CANX-COX4 [2]) [µM]	lowest phenotypically active concentration (A549-GM130-SQSTM1 [3]) [µM]	lowest phenotypically active concentration (A549-TP53BP1-CLTA [4]) [µM]	lowest phenotypically active concentration (A549-TUBA1B-RELA [5]) [µM]	phenotypically active (A549-ACTB-RAB5A [6])	phenotypically active (A549-CANX-COX4 [7])	phenotypically active (A549-GM130-SQSTM1 [8])	phenotypically active (A549-TP53BP1-CLTA [9])	phenotypically active (A549-TUBA1B-RELA [10])	phenotypically active (HepG2-ACTB-RAB5A)	phenotypically active (HepG2-CANX-COX4)	phenotypically active (HepG2-GM130-SQSTM1)	phenotypically active (HepG2-TP53BP1-CLTA)	phenotypically active (HepG2-TUBA1B-RELA)	phenotypically active (WPMY1-ACTB-RAB5A)	phenotypically active (WPMY1-CANX-COX4)	phenotypically active (WPMY1-GM130-SQSTM1)	phenotypically active (WPMY1-TP53BP1-CLTA)	phenotypically active (WPMY1-TUBA1B-RELA)
COc1cc(C)c(Sc2cnc(NC(=O)c3ccc(CNC(C)C(C)(C)C)cc3)s2)cc1C(=O)N1CCN(C(C)=O)CC1 (stereo not given)	1	9	3	9	1	1 (active)	1 (active)	1 (active)	1 (active)	1 (active)	1 (active)	1 (active)	1 (active)	1 (active)	1 (active)	1 (active)	1 (active)	1 (active)	1 (active)	1 (active)
Cc1ccc(/C(=C/CN2CCCC2)c2cccc(/C=C/C(=O)O)n2)cc1 [acrivastine]	1	9	3	9	1	1 (active)	1 (active)	1 (active)	1 (active)	1 (active)	1 (active)	1 (active)	1 (active)	1 (active)	1 (active)	1 (active)	1 (active)	1 (active)	1 (active)	1 (active)
Cc1c(CN2CCN(C(=O)[C@H](C)O)CC2)sc2c(N3CCOCC3)nc(-c3cnc(N)nc3)nc12	≤ 0.3	≤ 0.3	≤ 0.3	≤ 0.3	≤ 0.3	1 (active)	1 (active)	1 (active)	1 (active)	1 (active)	1 (active)	1 (active)	1 (active)	1 (active)	1 (active)	1 (active)	1 (active)	1 (active)	1 (active)	1 (active)
NC1(C(=O)N[C@@H](CCO)c2ccc(Cl)cc2)CCN(c2ncnc3[nH]ccc23)CC1	≤ 0.3	1	1	1	3	1 (active)	1 (active)	1 (active)	1 (active)	1 (active)	1 (active)	1 (active)	1 (active)	1 (active)	1 (active)	1 (active)	1 (active)	1 (active)	1 (active)	1 (active)
COc1cc2c(cc1-c1c(C)noc1C)ncc1[nH]c(=O)n([C@H](C)c3ccccn3)c12 [I-BET 151 dihydrochloride]	1	3	1	3	1	1 (active)	1 (active)	1 (active)	1 (active)	1 (active)	1 (active)	1 (active)	1 (active)	1 (active)	1 (active)	1 (active)	1 (active)	1 (active)	1 (active)	1 (active)
C[C@H]1[C@H]2CC[C@H]3[C@@H]4CC=C5C[C@@H](N(C)C)CC[C@]5(C)[C@H]4CC[C@]23CN1C [Conessine]	1	9	1	3	1	1 (active)	1 (active)	1 (active)	1 (active)	1 (active)	1 (active)	1 (active)	1 (active)	1 (active)	1 (active)	1 (active)	1 (active)	1 (active)	1 (active)	1 (active)
